# Measured values reported in the supplement of paper PMC10037445.
# Whole data set: some 2,900 compounds, median “NF-kB SEAP reporter activity, fold change vs agonist alone” near 0.99, cut for the highest 2% near 2.6. Only a selection was taken, and the highest values are over-represented in it overall.
# Experiments:
# RAW-Dual [1] = experiment: NF-kB SEAP reporter activity, fold change vs agonist alone; cytotoxicity flag (confluency mask): not cytotoxic; higher = enhanced NF-kB activity
# How it was run: (§1)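 RAW-Dual macrophages were seeded in DMEM at 50,000 cells/well in 384-well plates, given 50 nL of library stock by pin tool, and given a PRR agonist 1 h later. Plates were held at 37 °C, 5% CO2 for 20 hours, after which supernatant was read for IRF by QuantiLuc luminescence and for NF-κB by QuantiBlue absorbance at 620 nm. Reporter activity is expressed as fold change over wells that received agonist alone. A well was called cytotoxic when IncuCyte confluency fell below 70% of agonist controls in both mask sets.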
# RAW-Dual [2] = experiment: NF-kB SEAP reporter activity, fold change vs agonist alone; higher = enhanced NF-kB activity
# How it was run: as §1
# RAW-Dual [3] = experiment: NF-kB SEAP reporter activity, fold change vs agonist alone; cytotoxicity flag (confluency mask): cytotoxic (confluency <70% of control); higher = enhanced NF-kB activity
# How it was run: as §1
# [4] = agonist: ODN 1826 (TLR9) 0.5 ug/mL
# [5] = agonist: Pam2CSK4 (TLR2/6) 0.1 ug/mL
# [6] = agonist: Pam3CSK4 (TLR2/1) 0.1 ug/mL
# [7] = library stock concentration (final ~1000-fold dilution): 10 mM, cytotoxicity flag (confluency mask): not cytotoxic, agonist: Imiquimod (TLR7) […]
# [8] = library stock concentration (final ~1000-fold dilution): 10 mM, cytotoxicity flag (confluency mask): not cytotoxic, agonist: MPLA (TLR4) […]
# [9] = library stock concentration (final ~1000-fold dilution): 10 mM, cytotoxicity flag (confluency mask): cytotoxic (confluency <70% of control), agonist: Imiquimod (TLR7) […]
# [10] = library stock concentration (final ~1000-fold dilution): 10 mM, cytotoxicity flag (confluency mask): cytotoxic (confluency <70% of control), agonist: MPLA (TLR4) […]
structure (smiles),measurement,setting,value
NC(CSCCCO)C(=O)O (centres undefined) (library stock concentration (final ~1000-fold dilution): 10 mM water),NF-kB SEAP reporter activity,RAW-Dual [1]; agonist: LPS (TLR4) 0.1 ug/mL,1.11
same,NF-kB SEAP reporter activity,RAW-Dual [1]; [4],1.09
same,NF-kB SEAP reporter activity,RAW-Dual [1]; [5],1.22
same,NF-kB SEAP reporter activity,RAW-Dual [1]; [6],1.09
NC(CSCCCO)C(=O)O (centres undefined),NF-kB SEAP reporter activity,"RAW-Dual [2]; library stock concentration (final ~1000-fold dilution): 10 mM water, cytotoxicity flag (confluency mask): not cytotoxic, agonist: Imiquimod (TLR7) […]",0.937
same,NF-kB SEAP reporter activity,"RAW-Dual [2]; library stock concentration (final ~1000-fold dilution): 10 mM water, cytotoxicity flag (confluency mask): not cytotoxic, agonist: MPLA (TLR4) […]",1.04
C=CC1(C)CC(OC(=O)CSC(C)(C)CNC(=O)C(N)C(C)C)C2(C)C(C)CCC3(CCC(=O)C32)C(C)C1O.Cl (centres undefined) (library stock concentration (final ~1000-fold dilution): 10 mM),NF-kB SEAP reporter activity,RAW-Dual [1]; agonist: LPS (TLR4) 0.1 ug/mL,1.22
same,NF-kB SEAP reporter activity,RAW-Dual [1]; [4],0.971
same,NF-kB SEAP reporter activity,RAW-Dual [1]; [5],0.669
same,NF-kB SEAP reporter activity,RAW-Dual [1]; [6],0.845
C=CC1(C)CC(OC(=O)CSC(C)(C)CNC(=O)C(N)C(C)C)C2(C)C(C)CCC3(CCC(=O)C32)C(C)C1O.Cl (centres undefined),NF-kB SEAP reporter activity,RAW-Dual [2]; [7],0.86
same,NF-kB SEAP reporter activity,RAW-Dual [2]; [8],1.25
CCCCCCCCCCCCCCCC(=O)NC(CCSC)C(=O)NCC(=O)NC(Cc1ccc(O)cc1)C(=O)NC(CCC(N)=O)C(=O)NC(CCCCN)C(=O)NC(CCCCN)C(=O)NC(CC(C)C)C(=O)NC(CCCNC(=N)N)C(=O)NC(CO)C(=O)NC(CCSC)C(=O)NC(C(=O)NC(CC(=O)O)C(=O)NC(CCCCN)C(=O)NC(Cc1ccc(O)cc1)C(=O)NC(CCCNC(=N)N)C(=O)NC(CC(C)C)C(=O)O)C(C)O (centres undefined) (library stock concentration (final ~1000-fold dilution): 10 mM),NF-kB SEAP reporter activity,RAW-Dual [3]; agonist: LPS (TLR4) 0.1 ug/mL,0.885
same,NF-kB SEAP reporter activity,RAW-Dual [3]; [4],0.714
same,NF-kB SEAP reporter activity,RAW-Dual [3]; [5],0.614
same,NF-kB SEAP reporter activity,RAW-Dual [3]; [6],0.68
CCCCCCCCCCCCCCCC(=O)NC(CCSC)C(=O)NCC(=O)NC(Cc1ccc(O)cc1)C(=O)NC(CCC(N)=O)C(=O)NC(CCCCN)C(=O)NC(CCCCN)C(=O)NC(CC(C)C)C(=O)NC(CCCNC(=N)N)C(=O)NC(CO)C(=O)NC(CCSC)C(=O)NC(C(=O)NC(CC(=O)O)C(=O)NC(CCCCN)C(=O)NC(Cc1ccc(O)cc1)C(=O)NC(CCCNC(=N)N)C(=O)NC(CC(C)C)C(=O)O)C(C)O (centres undefined),NF-kB SEAP reporter activity,RAW-Dual [2]; [9],1.02
same,NF-kB SEAP reporter activity,RAW-Dual [2]; [10],1.02
COc1ccc(Oc2cc(NCCC(F)(F)F)c3ncc(-c4ccc(C(=O)NC5CC5)c(C)c4)n3n2)c(F)c1F (library stock concentration (final ~1000-fold dilution): 10 mM),NF-kB SEAP reporter activity,RAW-Dual [1]; agonist: LPS (TLR4) 0.1 ug/mL,2.44
same,NF-kB SEAP reporter activity,RAW-Dual [1]; [4],1.78
same,NF-kB SEAP reporter activity,RAW-Dual [1]; [5],0.636
same,NF-kB SEAP reporter activity,RAW-Dual [1]; [6],0.913
COc1ccc(Oc2cc(NCCC(F)(F)F)c3ncc(-c4ccc(C(=O)NC5CC5)c(C)c4)n3n2)c(F)c1F,NF-kB SEAP reporter activity,RAW-Dual [2]; [7],1.19
same,NF-kB SEAP reporter activity,RAW-Dual [2]; [8],1.32
COc1cccc(CCc2ccccc2OCC(CN(C)C)OC(=O)CCC(=O)O)c1.Cl (centres undefined) (library stock concentration (final ~1000-fold dilution): 10 mM),NF-kB SEAP reporter activity,RAW-Dual [1]; agonist: LPS (TLR4) 0.1 ug/mL,1.33
same,NF-kB SEAP reporter activity,RAW-Dual [1]; [4],0.733
same,NF-kB SEAP reporter activity,RAW-Dual [1]; [5],1.03
same,NF-kB SEAP reporter activity,RAW-Dual [1]; [6],0.924
COc1cccc(CCc2ccccc2OCC(CN(C)C)OC(=O)CCC(=O)O)c1.Cl (centres undefined),NF-kB SEAP reporter activity,RAW-Dual [2]; [7],1.22
same,NF-kB SEAP reporter activity,RAW-Dual [2]; [8],1.03
Cc1cc(C)cc(C(=O)NOCCCCCC(=O)NO)c1,NF-kB SEAP reporter activity,RAW-Dual [2]; [9],1.41
same,NF-kB SEAP reporter activity,RAW-Dual [2]; [10],2.74
Cc1cc(Cl)ccc1OCCCC(=O)NO,NF-kB SEAP reporter activity,RAW-Dual [2]; [7],1.35
same,NF-kB SEAP reporter activity,RAW-Dual [2]; [8],1.31
Cc1cc(Cl)ccc1OCCCC(=O)NO (library stock concentration (final ~1000-fold dilution): 10 mM),NF-kB SEAP reporter activity,RAW-Dual [1]; agonist: LPS (TLR4) 0.1 ug/mL,1.51
same,NF-kB SEAP reporter activity,RAW-Dual [1]; [4],0.823
same,NF-kB SEAP reporter activity,RAW-Dual [1]; [5],0.939
same,NF-kB SEAP reporter activity,RAW-Dual [1]; [6],0.726
Cc1cc(C)cc(C(=O)NOCCCCCC(=O)NO)c1 (library stock concentration (final ~1000-fold dilution): 10 mM),NF-kB SEAP reporter activity,RAW-Dual [3]; agonist: LPS (TLR4) 0.1 ug/mL,5.28
same,NF-kB SEAP reporter activity,RAW-Dual [3]; [4],2.33
same,NF-kB SEAP reporter activity,RAW-Dual [3]; [5],0.935
same,NF-kB SEAP reporter activity,RAW-Dual [3]; [6],1.43
CNC(C)C(=O)NC1CN(C(=O)CC(C)C)CCC2CCC(C(=O)NC(c3ccccc3)c3ccccc3)N2C1=O (centres undefined),NF-kB SEAP reporter activity,RAW-Dual [2]; [7],0.948
same,NF-kB SEAP reporter activity,RAW-Dual [2]; [8],0.82
CNC(C)C(=O)NC1CN(C(=O)CC(C)C)CCC2CCC(C(=O)NC(c3ccccc3)c3ccccc3)N2C1=O (centres undefined) (library stock concentration (final ~1000-fold dilution): 10 mM),NF-kB SEAP reporter activity,RAW-Dual [1]; agonist: LPS (TLR4) 0.1 ug/mL,0.854
same,NF-kB SEAP reporter activity,RAW-Dual [1]; [4],1.1
same,NF-kB SEAP reporter activity,RAW-Dual [1]; [5],0.925
same,NF-kB SEAP reporter activity,RAW-Dual [1]; [6],1.08
Oc1cccc(-c2nc(N3CCOCC3)c3oc4ncccc4c3n2)c1,NF-kB SEAP reporter activity,RAW-Dual [2]; [7],2.46
same,NF-kB SEAP reporter activity,RAW-Dual [2]; [8],2.44
CCn1c(-c2nonc2N)nc2cnc(Oc3cccc(NC(=O)c4ccc(OCCN5CCOCC5)cc4)c3)cc21.Cl (library stock concentration (final ~1000-fold dilution): 10 mM),NF-kB SEAP reporter activity,RAW-Dual [1]; agonist: LPS (TLR4) 0.1 ug/mL,1.31
same,NF-kB SEAP reporter activity,RAW-Dual [1]; [4],0.288
same,NF-kB SEAP reporter activity,RAW-Dual [1]; [5],1.12
same,NF-kB SEAP reporter activity,RAW-Dual [1]; [6],1.56
CC1(C)OCCn2c1nc1c(N3CCOCC3)nc(-c3cnc(N)nc3)nc12,NF-kB SEAP reporter activity,RAW-Dual [2]; [7],1.02
same,NF-kB SEAP reporter activity,RAW-Dual [2]; [8],1.07
Nc1ccc(C(=O)Nc2cccc(-c3nc(N4CCOCC4)c4oc5ncccc5c4n3)c2)cn1 (library stock concentration (final ~1000-fold dilution): 10 mM),NF-kB SEAP reporter activity,RAW-Dual [1]; agonist: LPS (TLR4) 0.1 ug/mL,2.62
same,NF-kB SEAP reporter activity,RAW-Dual [1]; [4],0.304
same,NF-kB SEAP reporter activity,RAW-Dual [1]; [5],0.638
same,NF-kB SEAP reporter activity,RAW-Dual [1]; [6],0.805
Nc1ccc(C(=O)Nc2cccc(-c3nc(N4CCOCC4)c4oc5ncccc5c4n3)c2)cn1,NF-kB SEAP reporter activity,RAW-Dual [2]; [7],1.77
same,NF-kB SEAP reporter activity,RAW-Dual [2]; [8],2.3
Nc1ccc(-c2cccc(C(=O)Nc3cnc4nc(N5CCOCC5)oc4c3)n2)cn1,NF-kB SEAP reporter activity,RAW-Dual [2]; [7],1.04
same,NF-kB SEAP reporter activity,RAW-Dual [2]; [8],1.08
CC1(C)OCCn2c1nc1c(N3CCOCC3)nc(-c3cnc(N)nc3)nc12 (library stock concentration (final ~1000-fold dilution): 10 mM),NF-kB SEAP reporter activity,RAW-Dual [1]; agonist: LPS (TLR4) 0.1 ug/mL,1.42
same,NF-kB SEAP reporter activity,RAW-Dual [1]; [4],0.768
same,NF-kB SEAP reporter activity,RAW-Dual [1]; [5],0.464
same,NF-kB SEAP reporter activity,RAW-Dual [1]; [6],0.544
N#Cc1cccc(-c2c[nH]c3ncnc(N4CCOCC4)c23)c1 (library stock concentration (final ~1000-fold dilution): 10 mM),NF-kB SEAP reporter activity,RAW-Dual [1]; agonist: LPS (TLR4) 0.1 ug/mL,0.963
same,NF-kB SEAP reporter activity,RAW-Dual [1]; [4],0.792
same,NF-kB SEAP reporter activity,RAW-Dual [1]; [5],0.588
same,NF-kB SEAP reporter activity,RAW-Dual [1]; [6],0.962
N#Cc1cccc(-c2c[nH]c3ncnc(N4CCOCC4)c23)c1,NF-kB SEAP reporter activity,RAW-Dual [2]; [7],1.01
same,NF-kB SEAP reporter activity,RAW-Dual [2]; [8],0.873
